The test can be described thus: yeast 26S proteasome protease site inhibitors – biochemical, fluorogenic peptides, secondary, counter-screen for 26S proteasome disassembly project (AID 2132). The conditions noted are these: fluorogenic peptide cleavage rate, with Ac-nLPnLD-amc, at 100 µM, stronger effect = higher value.

A number with no mark means an inactive call. The source made the active and inactive calls.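 How the source made its calls: active means inhibition above 20%; inactive means the rest.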 Peptide text beside a SMILES is read from it. * marks the point of attachment. Cbz = O=C(OCc1ccccc1)*

The inhibition is the relative decrease from the control value, in per cent. Regarding `CC(=O)N1C(=O)C(=C2C=C(C)OC(C)=C2)c2ccccc21`, the inhibition was 20%.
Next, `CC(C)C[C@@H](C=O)NC(=O)[C@H](CC(C)C)NC(=O)[C@H](CC(C)C)NC(=O)OCc1ccccc1` (Cbz-Leu-Leu-Leu-aldehyde): 27% (active).

The values above are taken from PubChem BioAssay AID2132 (NMMLSC, 2009).
